Cycloheximide cs = Cycloheximide Counterscreen for Small Molecule Inhibitors of Shiga Toxin. max response, %. cell reporter, cycloheximide protein synthesis inhibition counterscreen. 12% of 300,000 active. AID 2314, 2010; in the data active = max response mostly above about 13%, no sharp cut-off; inactive = mostly below about 14%; also: read at 38.3 µM for the half of the compounds with a filed dose
Shiga toxin inh = A qHTS for Small Molecule Inhibitors of Shiga Toxin | Vero cells, Shiga toxin protein synthesis inhibition reporter | inhibition, % at 38.7 µM | 9.2% of 290,000 active; in the data active = inhibition mostly above about 28%, no sharp cut-off; inactive = mostly below about 43%
SARS PLP yeast = qHTS of Yeast-based Assay for SARS-CoV PLP; 0.19% of 330,000 active; Potency, µM (titrated, usually from 32.9 µM), hits mostly activators; AID 485353, 2010; S. cerevisiae expressing SARS-CoV PLpro, growth rescue; calls by dose curve; also: nearly all actives have a fitted effect of over 55% in size
AMA1 RON2 block = qHTS for Inhibitors of AMA1-RON; Towards Development of Antimalarial Drug Lead: Primary Screen; AlphaScreen AMA1-biotinylated RON2 peptide binding; AID 720542, 2013; 0.2% of 360,000 active; Plasmodium falciparum AMA1 (3D7) - RON2 peptide interaction; Potency, µM (highest dose often 58.2 µM), most hits filed as inhibitors; also: nearly all actives have a fitted effect of over 45% in size
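AMA1 (3D7) with his tag at 25 nM final met compounds first, then biotinylated RON2 peptide at 25 nM; detection used donor plus acceptor beads, 10 µg/mL apiece, read by AlphaScreen after 30 min at room temperature.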
AmpC detergent = qHTS Inhibitors of AmpC Beta-Lactamase (assay with detergent); 0.041% of 370,000 active; Potency, µM (titrated, usually from 114 µM), hits mostly inhibitors; AmpC hydrolysis of nitrocefin, absorbance 480 nm, 0.01% Triton; also: nearly all actives have a fitted effect of over 25% in size
Target sequence (P00811 whole entry, looked up): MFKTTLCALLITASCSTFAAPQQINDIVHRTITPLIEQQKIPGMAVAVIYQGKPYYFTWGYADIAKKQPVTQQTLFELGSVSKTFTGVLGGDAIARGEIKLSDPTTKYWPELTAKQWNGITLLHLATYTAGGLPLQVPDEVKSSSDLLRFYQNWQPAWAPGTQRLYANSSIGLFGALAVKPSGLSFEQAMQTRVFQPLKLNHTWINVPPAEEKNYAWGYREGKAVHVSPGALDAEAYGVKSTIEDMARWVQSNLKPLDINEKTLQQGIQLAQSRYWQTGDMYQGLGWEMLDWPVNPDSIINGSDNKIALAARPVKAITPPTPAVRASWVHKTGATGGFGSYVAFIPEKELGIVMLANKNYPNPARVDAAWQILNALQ
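20 mM phosphate pH 7.0 + 0.01% (detergent screen) or 0.0001% Triton X-100; 5.3 nM AmpC reagent; cpd preinc 15 min RT; nitrocefin (800 uM stock) to start; A480 q20 s × 4 min; Activity was normalised to no-enzyme and no-compound control wells.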
AmpC inh no detg = qHTS Inhibitors of AmpC Beta-Lactamase (assay without detergent). P00811. AmpC nitrocefin hydrolysis, absorbance 480 nm, 0.0001% Triton. Potency, µM (top dose mostly 57.1 µM), most hits filed as inhibitors. 0.52% of 330,000 active; also: nearly all actives have a fitted effect of over 20% in size
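20 mM phosphate pH 7.0 + 0.01% (detergent screen) or 0.0001% Triton X-100; 5.3 nM AmpC reagent; cpd preinc 15 min RT; nitrocefin (800 uM stock) to start; A480 q20 s × 4 min; Activity was normalised to no-enzyme and no-compound control wells.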
Hits are given with their value; 0 = inactive; ? = inconclusive; - = not tested or not shown; + = active, no number; [ ] = dose if it differs, or a comment. This is one part of a sample in which hits are shown more often than they occur. Unless noted, calls follow the shape of the dose curve; as a rule, active = well fitted curve in the direction sought with a large enough effect; inconclusive = small, poorly fitted or top-dose-only effect, or another doubt; inactive = no such curve, though single readings can be large; an effect the other way counts as inactive or inconclusive.

SMILES | Cycloheximide cs | Shiga toxin inh | SARS PLP yeast | AMA1 RON2 block | AmpC detergent | AmpC inh no detg
CCOc1ccc(C(=O)Nc2ccc3c(c2)OCCO3)cc1OC | 19.7 | 62.9 | 0 | 0 | 0 | 0
CCc1nnc(NC(=O)c2ccc(COc3ccccc3)o2)s1 | 0 | 0 | 0 | 0 | 0 | 0
Cc1ccc(NP(=O)(Nc2ccc(C)cc2)Oc2ccccc2)cc1 | 23.7 | 0 | 0 | 0 | 0 | 0
Cc1ccc(C(=O)n2c(-c3ccccc3)cnc2SCC(=O)Nc2ccc(C)cc2C)cc1 | 0 | 48.5 | 0 | 0 | 0 | 0
Cc1nc(CS(=O)c2ccccc2)cc(N2CCOCC2)n1 (stereo not given) | 0 | 0 | 0 | 0 | 0 | 0
COc1ccc2ccccc2c1/C=N/NC(=O)c1ccccc1F | 10.8 | 0 | 0 | 0 | ? | 0
CC(C)C(=O)Nc1ccc(C(=O)c2ccccc2)cc1 | 50.3 | 57.5 | 0 | 0 | 0 | 0
COc1ccc(-c2cn3nc(C)c(C)nc3n2)cc1OC | - | - | 0 | 0 | ? | 0
CC(C)CCNC(=O)CN(C(=O)CCC(=O)Nc1nccs1)c1ccc2c(c1)OCCO2 | 35 | 68 | 0 | 0 | 0 | 0
C=CCNc1nc(-c2cccs2)c(CC(=O)O)s1 | 0 | 0 | 0 | 0 | 0 | 0
Oc1ccccc1C=NNC(=S)NC1CC2C=CC1C2 (stereo not given) | - | - | - | 0 | - | -
OCCCNC(=S)Nc1ccc2nccnc2c1 | 0 | 0 | 0 | 0 | 0 | 0
COc1ccc2nc(C(C)O)[nH]c2c1 (stereo not given) | 0 | 0 | 0 | 0 | ? | 0
Clc1ccc(Nc2ccc(Cl)nn2)cc1 | 0 | 48 | 0 | 0 | ? | 0
O=C(CN1CCN(Cc2ccc(Cl)cc2)CC1)N/N=C/c1ccncc1 | 0 | 0 | 0 | 0 | 0 | 0
CCC(Oc1ccccc1)C(=O)Nc1nnc(S(=O)(=O)Nc2ccccc2)s1 (stereo not given) | 0 | 0 | 0 | 0 | 0 | 0
Cc1nnc(SCc2nnc(-c3ccccc3Br)o2)s1 | 24 | 0 | 0 | 0 | 0 | 0
Cc1nc2ccc(NC(=O)c3ccc(Cl)c(NC(=O)c4cccs4)c3)cc2s1 | 20 | 0 | 0 | 0 | 0 | 0
C[n+]1ccccc1C1CCCC/C1=N\NC(N)=S (stereo not given) | 0 | 0 | 0 | 0 | 0 | 0
Cc1ccc(Nc2cc(C)c3c(O)cccc3n2)cc1C | 46 | 76 | 0 | 0 | 0 | 0
CCOC(=O)C1(Cc2cccc(Cl)c2)CCCN(C(=O)c2c(CC)noc2C)C1 (stereo not given) | 41 | 24 | 0 | 0 | 0 | 0
COc1ccc(OCC(=O)N2CCN(Cc3cc(=O)n4nc(-c5ccc(OC)cc5)sc4n3)CC2)cc1 | - | - | - | - | 0 | -
COC(=O)c1ccccc1NC(=O)c1cc(-c2ccc(O)cc2)on1 | 0 | 0 | 0 | 0 | 0 | 0
O=C(N/N=C/c1sc(=O)[nH]c1-[n+]1ccc2ccccc2c1)c1ccccc1[O-] | 27 | 48 | 0 | 0 | 0 | 0
COc1ccc(-n2c(-c3ccc(F)cc3)cnc2SCC(=O)NCc2ccco2)cc1 | 49.2 | 103.0 | 0 | ? | 0 | 0
SMILES | Cycloheximide cs | Shiga toxin inh | SARS PLP yeast | AMA1 RON2 block | AmpC detergent | AmpC inh no detg
COc1ccc(-c2coc3cc(OC4OC(CO)C(O)C(O)C4O)ccc3c2=O)cc1 (stereo not given) | 37 | 47 | 0 | 0 | 0 | 0
Cc1nc(COc2ccc(C(=O)Nc3ccccc3N3CCOCC3)cc2)cs1 | 0 | 26 | 0 | 0 | 0 | 0
CCOC(=O)/C(=N/Nc1ccc(OC)cc1)Sc1nnc(CCc2ccccc2)n1-c1ccccc1 | 30.9 | 0 | 0 | 0 | 0 | 0
CC(C)(C)CC(=O)Nc1cccc(-c2cn3cccnc3n2)c1 | 38 | 87 | 0 | 0 | 0 | 0
COC(=O)c1ccccc1NC(=S)NC(=O)C1CC1 | 0 | 0 | 0 | 0 | 0 | 0
CC(C)C1Cc2[nH]c(=S)[nH]c(=O)c2C(c2ccc(F)cc2)O1 (stereo not given) | - | - | - | 0 | - | -
Cn1c(N)c(C(=O)COC(=O)c2cc(-c3ccco3)nc3ccccc23)c(=O)n(C)c1=O | 20.6 | 0 | 0 | ? | ? | 0
Cc1ccc2nc(-c3ccccc3F)c(Nc3ccc(Cl)cc3)n2c1 | - | - | - | - | 0 | -
O=C(COc1ccccc1)c1cn(Cc2ccccc2)c2ccccc12 | 18 | 0 | 0 | 0[11.6 µM] | 0 | 0
Cc1ccc(NC(=O)C2CCN(c3ncnc4sc(C)c(C)c34)CC2)cc1S(=O)(=O)N(C)C | - | - | 0 | 0 | ? | 28µM
Cn1cccc1CC(=O)N/N=C/c1cccc2ccccc12 | 22 | 33 | 0 | 0 | 0 | 0
O=C(Nc1cccc2cccnc12)c1ccc(F)cc1 | 35.5 | 64.2 | - | - | 0 | -
O=C(COC(=O)C1CCC1)Nc1ncc(Cl)cc1Cl | - | - | 0 | 0 | ? | ?
CCCCSc1ncnc2[nH]ncc12 | 23 | 0 | 0 | 0 | 0 | 0
COc1cc(NC(=S)N2CCCC(CO)C2)cc(OC)c1 (stereo not given) | 0 | 0 | 0 | 0 | 0 | 0[2.29 µM]
O=C1N=c2ccccc2=C1c1sc(NS(=O)(=O)Cc2ccccc2)nc1O | 0 | 0 | 0 | 0 | 0 | 3.55µM
O=C(O)CCCc1nc2ccccc2s1 | 0 | 0 | 0 | 0 | 0 | 0
COc1cccc(OC)c1OCC(C)CNCC1CCCO1 (stereo not given) | 0 | 0 | 0 | 0 | 0 | 0
CC(C)OCCCNc1ncnc2c1[nH]c1ccccc12 | 16 | 0 | 0 | 0 | 0 | 0
CCS(=O)(=O)Nc1ccc(C2=NN(S(C)(=O)=O)C(c3cccs3)C2)cc1 (stereo not given) | 20.7 | 0 | 0 | 0 | 0 | 0
CC(C)CNC(=O)/C(C#N)=C1\N=C(NC(=O)c2ccco2)c2ccccc21 | 12.4 | 0 | 0 | 0 | 0 | 0
O=C1CCCC/C=C\C[C@H](CC(=O)N(CCO)Cc2ccccc2)C(=O)N[C@@H](c2ccccc2)CO1 | - | - | 0 | 0 | - | 0
COc1cccc(NC(=O)C(C)C)c1 | - | - | 0 | 0 | 0 | 0
COCCc1nc2ccc(C(=O)N3CCCC(CCCO)C3)cc2o1 (stereo not given) | 0 | 0 | 0 | 0 | 0 | 0

From PubChem
